Bioassay records deposited in PubChem BioAssay by National Center for Advancing Translational Sciences (NCATS).
Sampled rows, rich in hits. Any-hit rate of the full collection: about 2.7%.
Tau ThT inhib = blocks human tau fibril formation measured by thioflavin T. P10636. recombinant tau K18 P301L, heparin-induced fibrillization, ThT fluorescence. Potency, µM (series often up to 57.4 µM), for inactives: top-dose activity, negative = inhibition, actives largely listed as inhibitors. actives 2.1% (n = 270,000). AID 1460; note: potency is the fitted concentration of half-maximal effect; nearly all actives have a fitted effect of over 55% in size
Target sequence (P10636 561-689 P618L limits assumed): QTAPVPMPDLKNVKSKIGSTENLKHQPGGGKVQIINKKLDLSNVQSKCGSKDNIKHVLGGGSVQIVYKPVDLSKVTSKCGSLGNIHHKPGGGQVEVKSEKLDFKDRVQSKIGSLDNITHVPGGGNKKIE
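ThT emission at 510 nm, taken 1 hr after adding 30 uM dye, quantifies aggregates formed when 20 uM heparin acts on human tau K18 P301L for 6 hr at 37 C.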
Tau fibril FP = inhibitors of human tau fibril formation; P10636; K18 P301L tau heparin fibrillization, Alexa594 FP, 6 h; Potency, µM (top dose mostly 57.7 µM), for the others: top-dose activity, negative = inhibition, usual class: inhibitors; actives 0.39% (n = 280,000); AID 1468; note: potency is the fitted concentration of half-maximal effect; nearly all actives have a fitted effect of over 55% in size
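Read-out: fluorescence polarization of Alexa 594-labeled tau (0.24 uM), 555 nm excitation, 632 nm emission. Mixtures held 15 uM unlabeled K18 P301L, compound and 20 uM heparin, pH 7 acetate buffer, incubated 6 hr at 37 C.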
Tau fluor cs = counter-screen for tau fibril formation inhibitors | actives 0.93% (n = 280,000) | tau K18 P301L Alexa594 fluorescence, heparin fibrillization | Potency, µM (doses to about 57.7 µM), inactives show at the top dose activity change, negative = decrease; note: potency is the fitted concentration of half-maximal effect; nearly all actives have a fitted effect of over 55% in size
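Human tau K18 P301L (15 uM unlabeled, 0.24 uM Alexa 594-labeled) in 100 mM sodium acetate pH 7 with 20 uM heparin, 6 hr at 37 C. ThT 30 uM added, 1 hr ambient; Alexa 594 FP and total fluorescence read at 555/632 nm.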
FBPA coupling cs = counter-screen for Giardia aldolase inhibitors: coupling enzyme system; activity change, negative = inhibition, % at 58.2 µM, hits read low; actives 0.67% (n = 290,000); coupling enzyme system counterscreen, AmpLite Red fluorescence; in the data active = activity change below about -30%
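Activity here indicates interference with the coupling reaction, not aldolase inhibition. Compounds at 57.5 uM final met coupling enzymes for 10 min at RT; substrate and AmpLite Red detection followed, with a 525/598 nm fluorescence read after 20 min.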
Starred values were filed as active, the others as inactive; ? = inconclusive; · = no result shown; [ ] = another dose, or the depositor's remark. Unless noted, calls come from the whole dose curve; as a rule, active = well fitted curve in the direction sought with a large enough effect; inconclusive = small, poorly fitted or top-dose-only effect, or another doubt; inactive = no such curve, though single readings can be large; an effect the other way counts as inactive or inconclusive. % is set by controls: 0 for no effect and ±100 for the full control effect.

SMILES	Tau ThT inhib	Tau fibril FP	Tau fluor cs	FBPA coupling cs
O=C(N/N=C/C=C/c1ccc([N+](=O)[O-])cc1)C1COc2ccccc2O1 (stereo not drawn)	4.47µM*	5.0%	15.8µM*[quencher]	1.2
CCn1c(O)c(C#N)c(C)cc1=O	-15.2%	0.2%	-12.7%	-25.8
COc1ccc(O)c(-c2c(-c3ccc(Cl)cc3)n[nH]c2C)c1	-13.5%	-5.1%	-28.4%	-12.8
CCCCn1c(SCC(=O)NCc2ccco2)nc2ccc(N3CCOCC3)cc2c1=O	-7.0%	-3.7%	-1.8%	-40.1*
COc1ccc(C(=O)NCC(=O)N=Nc2c(O)n(Cc3ccccc3)c3ccccc23)cc1OC	?	5.6%	-6.1%	3.2
Cc1nc(SCC(=O)Nc2ccccc2Cl)cc(-c2ccccc2)n1	-9.2%	-8.4%	-10.7%	·
Cn1nnc(NC(=S)NC(=O)c2ccco2)n1	-3.3%	9.6%	-6.7%	-42.7*
CC1(OC(=O)C2CCCC2)C(=O)C=C2C=C(c3ccsc3)N(Cc3ccc4c(c3)OCO4)C=C2C1=O (stereo not drawn)	?	7.5%[11.6 µM]	-3.1%[11.6 µM]	-6.6
O=C(c1ccccc1)N1CCC(c2nc3ccccc3o2)CC1	-10.6%	3.4%	-11.9%	·
CCOc1ccc(N/C=C/C(=O)c2ccc3ccccc3c2)c([N+](=O)[O-])c1	1.12µM*	2.3%	?	0.5
O=C1C=C(Nc2ccccc2O)c2ccccc2C1=O	?	-11.4%	?	-60.4*
COc1c(O)cc2c(=O)oc3c(OC)c(O)cc4c(=O)oc1c2c34	?	-1.3%	-27.0%	11.0
CCOc1ccc(OCC)c(C2C(C#N)=C(N)N(c3cccnc3)C3=C2C(=O)CC(C)(C)C3)c1 (stereo not drawn)	?	-11.3%	-4.3%	-51.6*
O=C(CCCN1C(=O)/C(=C/c2ccccc2)SC1=S)Nc1cccc(O)c1	?	?	14.1µM*[quencher]	-0.6
COc1cc(/C=C(\C#N)C(=O)c2ccc(O)c(O)c2)cc(I)c1O	8.91µM*	3.0%	?	·
Cc1cc(N2CCN(C)CC2)nc2ccc(NC(=O)Nc3ccccc3Cl)cc12	14.1µM*	?	14.1µM*[quencher]	·
Cc1cc(C)c2c(=O)n(CC(=O)NC3CCCC3)sc2n1	12.6µM*	14.1µM*	-23.7%	-0.8
COc1ccc(C(=O)c2c(C(F)(F)F)oc3c2C(=O)c2ccccc2C3=O)cc1	?	?	?	-42.8*
Cc1ccccc1NC(=O)CSC(N)=O	25.1µM*	?	-16.6%	3.2
COc1ccc(OC)c(CNC(=O)c2ccc(N3Cc4ccccc4Oc4ncccc43)s2)c1	-0.5%	8.8%	-8.3%	·
Cc1ccc(C)c(Cn2c(=O)n(Cc3ccc4c(c3)OCO4)c(=O)c3oc4ccccc4c32)c1	-0.7%	3.3%	0.3%	·
Cc1nc(-c2ccc(S(=O)(=O)N3CCN(c4cc(Cl)ccc4C)CC3)cc2)co1	2.3%	-4.7%	-24.2%	·
Cc1[nH]c2ccccc2c1C(c1ccccn1)c1c(C)[nH]c2ccccc12	?	16.6%	?	-71.2*
Cc1ccc(OC(=S)Nc2ccc(O)cc2)cc1	15.8µM*	?	-25.6%	-13.7
COc1cccc(Nc2nc(-c3sc(NC(=O)CC(C)C)nc3C)cs2)c1	15.8µM*	6.5%	15.8µM*[quencher]	-1.4
SMILES	Tau ThT inhib	Tau fibril FP	Tau fluor cs	FBPA coupling cs
Cc1oc(-c2cccc(Cl)c2)nc1Cn1c(SCc2ccccc2F)nc2ccncc21	-15.8%	-6.9%	-21.7%	·
CN(C)c1ccc(N/C=C/C(=O)C(C)(C)C)cc1	15.8µM*	?	?	-29.1
N#C/C(=N\Nc1cccc(C(F)(F)F)c1)C(=O)c1csc(-c2cccnc2)n1	4.47µM*	9.8%	-15.2%	12.4
CC(=O)NCCNc1ncnc2ccc(-c3ccc(C(=O)N(C)C)cc3)cc12	-10.4%	-3.2%	-13.8%	0.1
Cc1ccc2sc(C)[n+](CCO)c2c1	?	-11.1%	-7.4%	3.4
CC(C)C[C@@H](CC(=O)N[C@@H](CCCN)CC(=O)N[C@@H]1CCCC[C@H]1C(=O)N[C@H](CC(=O)N[C@@H](CCC(=O)O)CC(=O)O)Cc1c[nH]c2ccccc12)NC(=O)[C@@H]1CNCC[C@H]1N	-9.2%	-4.3%	-10.2%	-0.5
COc1ccc(N/C=C/c2nc(SC)nnc2C)cc1	3.16µM*	8.3%	-16.9%	-0.1
COCCCNC(=O)CC(=O)N/N=C\c1ccc(SC)cc1	9.8%	0.4%[2.34 µM]	5.4%[2.34 µM]	-70.0*
Cc1cn(C)c(CC(=O)NCc2ccc(F)cc2)c1C(=O)O	7.4%	3.3%	10.4%	·
COc1ccccc1CNc1ncnc2onc(-c3ccc(F)cc3)c12	3.3%	-10.3%	-5.4%	·
Cc1ccccc1NC(=O)Cn1c(=O)n(CCc2ccccc2)c(=O)c2sc3ccccc3c21	19.9%	-2.2%	0.7%	·
CCC(CC)C(=O)Nc1ccc2nc(SCC(=O)N3CCc4ccccc43)sc2c1	8.3%	-16.0%	-3.9%	·
O=[N+]([O-])c1cc(CN2CCCC2)c2cccnc2c1O	15.8µM*	-13.9%	-23.5%	-35.1*
CN1CCN(C(=S)NC(=O)c2ccc(Br)cc2)CC1	-8.5%	-10.9%	-14.7%	1.9
